Compounds with a hit are over-represented: about 1.6% of the library has one in this group of screens.
KCNQ2 pot – enhances the rat KCNQ2 potassium channel | CHO-K1 KCNQ2, FluxOR thallium flux fluorescence; stronger effect = higher value | B-score at 10 µM | 310,000 compounds, 0.54% hits | AID 2239;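 active = fluorescence ratio B-score at least 3 SD of library B-scores, with initial fluorescence B-score within 3 of them, cut at about 5.3 in these data; same plate scores as AID 2156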;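 also: B-score of peak minus minimum over baseline fluorescence ratio after K+ and Tl+ stimulus; positive B-score means potentiation of KCNQ2 with more thallium influx and brighter signal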
KCNQ2 inh – blocks the rat KCNQ2 potassium channel; O88943; CHO-K1 KCNQ2, FluxOR thallium flux, 20 min; stronger effect = lower value; 310,000 compounds, 1.1% hits; B-score at 10 µM;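 active = fluorescence ratio B-score at most minus 3 library SDs, with starting brightness B-score within 2 library SDs, cut at about -5.5 in these data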
Kir21 confirm – confirmation of mouse Kir2.1 potassium channel inhibitors; Kir2.1-expressing cells, FluxOR thallium flux fluorescence; stronger effect = lower value; Tl flux remaining, % of negative control (stronger effect = lower value), % at 10 µM; 2,300 compounds, 41% hits; shares compounds with KCNQ2 pot;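 active = Primary-screen hit whose thallium flux fell at least 3 control SD below untreated wells in both duplicates, with normal baseline fluorescence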;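 also: 0% = blank wells without stimulus and 100% = stimulated no-compound controls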
HEK293 ctr – alters thallium flux in parental HEK293 cells, Kir2.1 counter-screen. shares compounds with KCNQ2 pot. FluxOR thallium flux fluorescence; 0% = unstimulated blank wells. FluxOR signal as % of negative control (100 = no effect), % at 10 µM. 2,300 compounds, 19% hits;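 active = dye signal at least 3 control SD above or below untreated wells in both duplicates, raw fluorescence within 3, either direction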;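 also: percent is based on the flux ratio of peak minus minimum fluorescence over baseline F0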
CHO-K1 ctr – counter-screen for KCNQ2 potentiators: effect in parental CHO-K1 cells; 1,200 compounds, 43% hits; activity increase over 3SD of controls, % at 10 µM; shares compounds with KCNQ2 pot; FluxOR thallium flux fluorescence; zero = vehicle mean+3SD, 100% = vehicle-minus-blank window;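 active = signal rise of at least 3 SD above the untreated control mean, in both duplicate wells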;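 also: counter screen of KCNQ2 potentiator hits so any rise reflects channel-independent effects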
KCNQ1 pot spec – human KCNQ1 counter-target activity of KCNQ2 potentiators; 1,200 compounds, 28% hits; activation over 3SD threshold, % at 10 µM; AID 2283; CHO KCNQ1 stable, FluxOR thallium flux fluorescence; beyond 3SD, as % of vehicle-control signal; shares compounds with KCNQ2 pot;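 active = fluorescence ratio rise of at least 3 SD of vehicle wells above their mean, in both replicate wells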;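 also: 0% = vehicle mean plus 3 SD and 100% = vehicle minus unstimulated blank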
Target sequence (P51787 whole entry, looked up): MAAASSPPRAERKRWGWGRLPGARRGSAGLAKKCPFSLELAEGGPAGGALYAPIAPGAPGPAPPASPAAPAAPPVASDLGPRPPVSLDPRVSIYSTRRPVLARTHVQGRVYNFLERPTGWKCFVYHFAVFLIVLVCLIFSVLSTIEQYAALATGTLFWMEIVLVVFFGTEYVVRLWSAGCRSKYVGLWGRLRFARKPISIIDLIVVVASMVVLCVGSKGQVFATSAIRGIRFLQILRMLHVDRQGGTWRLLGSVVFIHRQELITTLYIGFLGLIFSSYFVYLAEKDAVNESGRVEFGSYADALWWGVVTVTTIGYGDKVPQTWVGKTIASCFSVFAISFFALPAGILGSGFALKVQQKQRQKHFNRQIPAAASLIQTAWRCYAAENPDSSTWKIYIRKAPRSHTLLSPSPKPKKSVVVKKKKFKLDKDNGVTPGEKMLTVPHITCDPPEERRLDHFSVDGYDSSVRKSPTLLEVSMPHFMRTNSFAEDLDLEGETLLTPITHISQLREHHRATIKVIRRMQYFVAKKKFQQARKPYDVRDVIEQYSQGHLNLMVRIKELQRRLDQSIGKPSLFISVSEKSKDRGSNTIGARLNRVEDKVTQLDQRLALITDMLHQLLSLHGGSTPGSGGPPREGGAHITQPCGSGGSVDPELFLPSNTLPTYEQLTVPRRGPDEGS
KCNQ2 pot conf – rat KCNQ2 channel potentiator confirmation | 1,200 compounds, 68% hits | CHO-KCNQ2 cells, FluxOR thallium flux fluorescence | potentiation, less the hit threshold, % at 10 µM | shares compounds with KCNQ2 pot | AID 2287;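 active = fluorescence ratio rising 3 SD or more over the vehicle control mean in both replicates, plus primary screen hit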;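 also: peak minus minimum thallium fluorescence divided by baseline after K/Tl stimulus; 0% = vehicle mean plus 3 SD and 100% = vehicle minus unstimulated blank difference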
Kir2-1 sel – mouse Kir2.1 off-target activity of KCNQ2 potentiators; shares compounds with KCNQ2 pot; HEK293 Kir2.1, FluxOR thallium flux fluorescence; activity over 3SD threshold, % at 10 µM; 1,200 compounds, 2% hits; AID 2345;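 active = fluorescence ratio rise of at least 3 SD above the vehicle-control mean, seen in both replicates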;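 also: 0% = vehicle mean plus 3 SD and 100% = vehicle minus no-stimulus blank window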
KCNQ2 W236L MoA – rat KCNQ2 W236L mutant potentiation by KCNQ2 potentiators; current increase over 3SD of negative controls (%), stronger effect = higher value, % at 25 µM; CHO KCNQ2-W236L, automated patch clamp current; 940 compounds, 10% hits; shares compounds with KCNQ2 pot;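 active = current increase at least 3 SD of the untreated controls above them in both duplicate recordings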
Active calls of the source: *; i = inactive; · = no result shown.

SMILES | KCNQ2 pot | KCNQ2 inh | Kir21 confirm | HEK293 ctr | others
N#Cc1c(C(F)(F)F)cc(-c2ccc(Cl)cc2)[nH]c1=O | 6.47* | i | i | i | CHO-K1 ctr=0.0*;KCNQ1 pot spec=-12.3;KCNQ2 pot conf=10.8*;Kir2-1 sel=-38.4;KCNQ2 W236L MoA=i
Cc1cc(S(=O)(=O)Nc2cc(C)c(O)c(C)c2)c(C)s1 | · | i | 71.5%* | i
Cc1ccc(S(=O)(=O)NCc2csc(-c3cccs3)n2)cc1 | · | i | · | ·
C/C=C/c1ccc(OCC(O)CNCCc2ccc(OC)cc2)c(OC)c1 (stereo not drawn) | · | i | i | i
N/C(=N\OC(=O)CC1CCCCC1)c1cccc(Br)c1 | 7.78* | i | i | i | CHO-K1 ctr=-12.6;KCNQ1 pot spec=9.5*;KCNQ2 pot conf=21.1*;Kir2-1 sel=-42.7;KCNQ2 W236L MoA=i
Cc1ccc(C2=NOC(=O)/C2=C\c2ccccc2)cc1 | 0.59 | i | · | ·
CN(Cc1ccccc1)C(=O)c1cc2ccccc2o1 | · | i | · | ·
CC1CCN(C(=S)NC(=O)c2ccc(C(C)(C)C)cc2)CC1 | 7.11* | i | · | · | CHO-K1 ctr=-10.6;KCNQ1 pot spec=-13.6;KCNQ2 pot conf=5.8*;Kir2-1 sel=-36.6;KCNQ2 W236L MoA=i
CCOC(=O)Cc1csc(NC(=S)NC(=O)c2ccccc2)n1 | · | i | · | ·
Cc1c(C(=O)NC(C)C)c(-c2ccccc2)nn1-c1ccccc1 | · | i | · | ·
O=C(CCS(=O)(=O)c1ccc(Cl)cc1)Nc1nnc(-c2ccco2)o1 | · | i | · | ·
CN1CCN(NC(=O)COc2cccc(C(F)(F)F)c2)CC1 | · | i | · | ·
COc1cc(CNCc2ccccn2)ccc1OCc1ccc(Cl)cc1 | 1.27 | i | · | ·
Cc1ccc(C(=O)Nc2ccc(N3CCOCC3)cc2N2CCOCC2)cc1 | · | i | · | ·
C=CCn1c(SCC(=O)NCCO)nc2sc(C)c(C)c2c1=O | · | i | · | ·
CC(C(=O)N1c2ccc(F)cc2CCC1C)N1C(=O)c2ccccc2C1=O (stereo not drawn) | 7.6* | i | i | 123.0%* | CHO-K1 ctr=102.6*;KCNQ1 pot spec=-9.0;KCNQ2 pot conf=-11.9;Kir2-1 sel=-32.5
C=CCc1ccc(OCCN2CCc3ccccc3C2)c(OC)c1 | 0.84 | i | 20.0%* | i
CCC(=O)N1CCc2nc(-c3ccccc3)sc2C1 | · | i | · | ·
CC(=O)Oc1ccc(C(=O)Nc2ccc(S(=O)(=O)N3CCOCC3)cc2)cc1 | · | i | · | ·
CCCCC(CC)CNS(=O)(=O)c1ccc2c(c1)CCN2C(=O)CCC(=O)O (stereo not drawn) | · | i | i | i
N/C(=N\OC(=O)CCC1CCCCC1)c1cccc([N+](=O)[O-])c1 | 11.4* | i | i | i | CHO-K1 ctr=24.5*;KCNQ1 pot spec=-14.6;KCNQ2 pot conf=29.6*;Kir2-1 sel=-38.8;KCNQ2 W236L MoA=i
O=S(=O)(NCc1ccc2c(c1)OCO2)c1cccc2cccnc12 | 13.3* | i | · | · | CHO-K1 ctr=5.4*;KCNQ1 pot spec=-14.8;KCNQ2 pot conf=-28.1;Kir2-1 sel=-57.8
NS(=O)(=O)c1ccc(NCc2ccccc2OCc2ccc(F)cc2)cc1 | 6.64* | i | i | i | CHO-K1 ctr=37.7*;KCNQ1 pot spec=-16.2;KCNQ2 pot conf=2.5*;Kir2-1 sel=-53.5;KCNQ2 W236L MoA=i
Cc1occc1C(=O)N1CCCC(N2CCN(c3ccccc3F)CC2)C1 (stereo not drawn) | · | i | · | ·
O=C(Nc1ccc(Oc2cccc3ccccc23)cc1)c1ccco1 | 6.38* | i | i | i | CHO-K1 ctr=-7.0;KCNQ1 pot spec=-18.4;KCNQ2 pot conf=-10.4;Kir2-1 sel=-37.1;KCNQ2 W236L MoA=i
SMILES | KCNQ2 pot | KCNQ2 inh | Kir21 confirm | HEK293 ctr | others
CCOC(=O)C(C(=O)OCC)c1c([N+](=O)[O-])c(=O)n2c3c(cccc13)CCC2 | 0.46 | i | · | ·
O=C(Nc1nnc(-c2ccc(Br)cc2)o1)c1ccco1 | 16.5* | i | i | i | CHO-K1 ctr=-6.3;KCNQ1 pot spec=-17.1;KCNQ2 pot conf=18.8*;Kir2-1 sel=-32.0;KCNQ2 W236L MoA=i
C(=C\c1ccccc1)/CSc1nnc(-c2ccncc2)n1Cc1ccco1 | · | i | · | ·
O=c1[nH][nH]cc1C=NCc1cccc(C(F)(F)F)c1 | · | i | · | ·
O=C(Cc1ccccc1F)NCC1(N2CCOCC2)CCCCC1 | · | i | · | ·
CC(C)(C)c1ccc(C(=O)NC(=S)N2CCCCCC2)cc1 | 8.83* | i | i | 268.0%* | CHO-K1 ctr=-23.5;KCNQ1 pot spec=37.0*;KCNQ2 pot conf=0.7*;Kir2-1 sel=-21.0;KCNQ2 W236L MoA=4.9%*
Cc1cccn2c(=O)nc(SCC(=O)NC3CCCC3)nc12 | · | i | · | ·
COc1ccc2c(c1)O[C@H](c1ccc3c(c1)OCO3)[C@@H](OC(=O)N[C@H](C)C1CCCCC1)C2=O | · | i | · | ·
CC(C)(Oc1ccc(Cl)cc1)C(=O)O | 0.32 | i | · | ·
CC1CCN(CCCOc2ccc(Br)cc2Cl)CC1 | · | i | 38.5%* | i
CC1CCCN(C(=O)COC(=O)c2cc(-c3cccs3)nn2-c2ccccc2)C1 (stereo not drawn) | 1.58 | i | · | ·
COc1ccc(C)cc1NS(=O)(=O)c1ccc(NS(=O)(=O)c2ccc(NC(C)=O)cc2)cc1 | 0.06 | i | · | ·
CC(=O)c1c(C(=O)O)[nH]c(C(=O)O)c1C | 0.49 | i | · | ·
COc1ccc(Nc2nc3ccccc3nc2-n2nc(C)cc2C)cc1 | · | i | · | ·
Cc1ccc(COCC(CC(C)C)N2CCN(C(=O)c3cccc(C(F)(F)F)c3)CCC2=O)cc1 (stereo not drawn) | · | i | · | ·
COc1ccc(NC(=O)CCCc2ccccc2)c(OC)c1 | 5.51* | i | i | i | CHO-K1 ctr=92.7*;KCNQ1 pot spec=-4.3;KCNQ2 pot conf=8.7*;Kir2-1 sel=-24.3;KCNQ2 W236L MoA=i
O=C(CN1CCC(Cc2ccccc2)CC1)Nc1ccc2c(c1)OCCO2 | 5.47* | i | · | · | CHO-K1 ctr=-6.4;KCNQ1 pot spec=-17.3;KCNQ2 pot conf=0.3*;Kir2-1 sel=-55.4;KCNQ2 W236L MoA=i
COC(=O)c1ccc(COC(=O)c2ccc(N(C)C)cc2)cc1 | · | i | · | ·
COc1ccc(/C=C2/SC(=O)N(CCC(=O)Nc3ccc(C)cc3)C2=O)cc1OC | 0.85 | i | · | ·
CC1(C)CC(=O)C=C(Nc2cccc(Cl)c2Cl)C1 | 0.8 | i | · | ·
CCCN1CCN(CCCNC(=O)C(CC)n2nc(C)n3c(cc4occc43)c2=O)CC1 (stereo not drawn) | · | i | · | ·
Cc1[nH]c2ccccc2c1C(=O)C(=O)N1CCCc2ccccc21 | · | i | · | ·
COc1ccc(Cl)cc1C(=O)NNC(=O)COC(=O)CCN=C1NS(=O)(=O)c2ccccc21 | 0.51 | i | · | ·
COc1cccc(CNC(=O)C(=O)N2CCC3(CC2)OCCN3S(=O)(=O)c2ccc(C)cc2)c1 | 0.08 | i | · | ·
COc1ccc(CCC(C)NCc2cccc(Br)c2)cc1 (stereo not drawn) | · | i | 24.0%* | i
O=C(CC1NCCNC1=O)Nc1ccc([N+](=O)[O-])cc1 (stereo not drawn) | · | i | · | ·
CC(=O)Nc1ccc(S(=O)(=O)N(Cc2ccccc2)c2ccccn2)cc1 | · | i | · | ·
CCCn1c(SCC(=O)N2CCN(C(C)=O)CC2)nc2sc3c(c2c1=O)CCC3 | 6.09* | i | i | 290.0%* | CHO-K1 ctr=14.6*;KCNQ1 pot spec=-16.5;KCNQ2 pot conf=23.5*;Kir2-1 sel=-40.0;KCNQ2 W236L MoA=i
O=C(Nc1sc2c(c1C(=O)O)CCCC2)c1cccc(Cl)c1 | 5.44* | i | i | i | CHO-K1 ctr=-14.8;KCNQ1 pot spec=-32.3;KCNQ2 pot conf=4.9*;Kir2-1 sel=-34.0;KCNQ2 W236L MoA=i

Screening data (PubChem)
